Experimental findings from PubChem BioAssay (NCATS) are described below.

Assay [1] concerns the target Lysosomal acid glucosylceramidase (Homo sapiens) (UniProt P04062). In words: Glucocerebrosidase-p2 (AID 348; in the data active means potency below about 10 µM; further: potency means the concentration at half of the fitted maximal effect). The note with it: purified GBA, blue fluorogenic substrate, 40 min. In a few lines: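 Normal human glucocerebrosidase (0.2 nM) with blue fluorogenic substrate (80 uM final) in citrate/phosphate pH 5.9 with 10mM sodium taurocholate, 0.01% tween-20; 40 min RT, NaOH/glycine stop; fluorescence Ex 365/Em 440; AC50 from a titration from 0.6 nM upwards.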

A short description of assay [2]: AP1 Signaling Pathway (AID 357). Further: on the % scale 0 is the no-effect control and ±100 the full control effect. The note with it: ME-180 AP-1-bla reporter, EGF-induced, beta-lactamase ratio, 5 h; at 7.69 µM (top of the series) unless noted. In a few lines: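 First, ME-180 AP-1-bla cells were cultured overnight at 37 °C in low-serum Opti-MEM. Next, titrated compounds with EC50 EGF were incubated 5 hours. Finally, CCF4 was added for 2.5 hours and the 460/530 nm ratio recorded.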

In assay [3] the target is Cytochrome P450 1A2 (Homo sapiens) (UniProt P05177). Briefly: p450-cyp1a2 (AID 410; calls by dose curve; further: potency means the concentration at half of the fitted maximal effect;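 on activity change, negative = inhibition: -100% = full effect of reference inhibitor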). To be noted: recombinant CYP1A2, luciferin-ME demethylation, luminescence; series mostly up to 11.4 µM. In a few lines: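 Read-out is luminescence from luciferin produced by CYP1A2 demethylation of Luciferin-ME (100uM, at Km). Detection reagent stopped the 60 min NADPH-dependent reaction; signals were normalized to 57 uM furafylline.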
Cytochrome P450 1A2 (Homo sapiens), sequence (P05177 whole entry, looked up): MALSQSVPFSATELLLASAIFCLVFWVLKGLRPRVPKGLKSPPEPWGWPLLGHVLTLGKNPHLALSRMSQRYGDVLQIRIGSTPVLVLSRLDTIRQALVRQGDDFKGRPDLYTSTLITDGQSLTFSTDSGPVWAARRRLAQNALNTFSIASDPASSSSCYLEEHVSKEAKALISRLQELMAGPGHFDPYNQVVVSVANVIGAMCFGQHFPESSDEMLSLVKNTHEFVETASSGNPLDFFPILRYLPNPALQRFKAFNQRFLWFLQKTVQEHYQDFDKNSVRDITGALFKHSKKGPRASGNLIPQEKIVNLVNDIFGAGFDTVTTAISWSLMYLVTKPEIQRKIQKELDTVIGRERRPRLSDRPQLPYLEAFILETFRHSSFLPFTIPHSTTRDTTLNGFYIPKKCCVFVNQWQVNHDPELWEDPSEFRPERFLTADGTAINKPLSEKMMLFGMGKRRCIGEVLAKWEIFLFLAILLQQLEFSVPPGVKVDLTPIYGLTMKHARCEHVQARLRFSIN

Assay [4] in a line: NFAT Signaling Pathway (AID 444).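 Further: carbachol stimulus at about its EC50 of 1 µM final; on the % scale 0 is the no-effect control and ±100 the full control effect.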 The note with it: Jurkat NFAT-bla M1, carbachol, beta-lactamase ratio, 5 h; at 7.69 µM (top of the series) unless noted. In a few lines:
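Jurkat cells with NFAT-driven β-lactamase reporter and co-expressed M1 receptor, stimulated with carbachol (final 1 uM, ~EC50), compound titration, 5 h at 37 °C. CCF4 loaded 1 h at RT; 460/530 nm ratio gave %activity and AC50.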

Assay [5] is described as follows: Stat Signaling Pathway (AID 446).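 Further: ME-180 cervical cancer cells given 40 pM IL-6 alongside compound; SIE-controlled beta-lactamase reporter measured as 460/530 nm FRET emission ratio; on the % scale 0 is the no-effect control and ±100 the full control effect.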 To be noted: ME-180 (cervical carcinoma) SIE beta-lactamase reporter, IL-6 stimulated, 5 h; at 7.69 µM (top of the series) unless noted. Put shortly: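 Emission at 460 and 530 nm (excitation 405 nm) reports SIE-controlled beta-lactamase in ME-180 cells. Cells received compound with 40 pM IL-6 for 5 hrs at 37 C; data scaled between 300 pM IL-6 and 125 nM JAK-inhibitor controls.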

Assay [6] concerns the target Glucocorticoid receptor (Homo sapiens) (UniProt P04150). Briefly: GR-GFP Redistribution (AID 450;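 active means compounds whose dose series gives a full or clear partial fitted curve of increased nuclear translocation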; further: potency means the concentration at half of the fitted maximal effect). The note with it: U2OS GR-GFP nuclear translocation, laser cytometry, 2 h.
For assay [7] the target is unchanged. Briefly: GR-EFC Redistribution (AID 451; calls by dose curve; further: potency means the concentration at half of the fitted maximal effect). To be noted: CHO-K1 GR-EFC translocation, beta-gal luminescence, 2 h. Put shortly:
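CHO-K1 cells expressing nuclear EA and GR-ED fragments of b-gal; compounds titrated up to 46 uM final, 2 h at 37 C. GR nuclear translocation read as complemented b-gal luminescence after 1 h RT detection.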

The target in assay [8] is Mitogen-activated protein kinase 10 (Mus musculus) (UniProt Q61831). Briefly: JNK3 AlphaScreen Assay (AID 530).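 Further: kinase came from lysate of stimulated human HepG2 cells; signal reports phosphorylation of biotinylated GST-cJun 1-79 at Ser73 with 10 µM ATP; on the % scale 0 is the no-effect control and ±100 the full control effect.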 The note with it: JNK3 lysate, c-Jun phosphorylation; series mostly up to 11.4 µM. In a few lines: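 HepG2 lysate (IL-1b/TNFa pre-activated) + biotin-GST-cJun 1-79 + anti-pSer73 cJun; cpd titration, 15 min RT; ATP 10 uM start; Tris pH 7.6, MgCl2, DTT, vanadate; beads in EDTA buffer; AlphaScreen.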
On the technique in general: In Alpha technology, singlet oxygen from a donor bead excites a nearby acceptor bead.

Assay [9] has as its target 3',5'-cyclic-AMP phosphodiesterase 4B (Homo sapiens) (UniProt Q07343). Briefly: qHTS Assay for Inhibitors of PDE-IV (AID 607; active means well fitted activation curve with a large enough effect in the main read-out, with a control signal flat, not every such curve was filed as active; further: % of control where 0% means no effect). The note with it: HEK293 ACTOne CNG channel cells, membrane potential fluorescence; series mostly up to 22.9 µM. In a few lines: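 The readout is membrane depolarisation from a cAMP-sensing CNG channel, detected with a potential dye at ex 535/em 590. Cells were HEK293-derived (endogenous PDE-IV) at 1000 cells/well, titrated up to 22.9 uM final.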
(Quantitative high-throughput screening tests each substance at several concentrations.)

Unmarked numbers belong to inactive results. Records with an inconclusive call do not appear. Active and inactive are the calls of the source. Unless noted, the call rests on the fitted dose curve; in most records, active means well fitted curve in either direction with a large enough effect (not every such curve was filed as active); inconclusive means small, poorly fitted or top-dose-only effect, or another doubt; inactive means flat fitted curve, though single readings scatter. Where only a bound is given, the exact number is not on record here.

3',5'-cyclic-AMP phosphodiesterase 4B (Homo sapiens), sequence (Q07343 whole entry, looked up): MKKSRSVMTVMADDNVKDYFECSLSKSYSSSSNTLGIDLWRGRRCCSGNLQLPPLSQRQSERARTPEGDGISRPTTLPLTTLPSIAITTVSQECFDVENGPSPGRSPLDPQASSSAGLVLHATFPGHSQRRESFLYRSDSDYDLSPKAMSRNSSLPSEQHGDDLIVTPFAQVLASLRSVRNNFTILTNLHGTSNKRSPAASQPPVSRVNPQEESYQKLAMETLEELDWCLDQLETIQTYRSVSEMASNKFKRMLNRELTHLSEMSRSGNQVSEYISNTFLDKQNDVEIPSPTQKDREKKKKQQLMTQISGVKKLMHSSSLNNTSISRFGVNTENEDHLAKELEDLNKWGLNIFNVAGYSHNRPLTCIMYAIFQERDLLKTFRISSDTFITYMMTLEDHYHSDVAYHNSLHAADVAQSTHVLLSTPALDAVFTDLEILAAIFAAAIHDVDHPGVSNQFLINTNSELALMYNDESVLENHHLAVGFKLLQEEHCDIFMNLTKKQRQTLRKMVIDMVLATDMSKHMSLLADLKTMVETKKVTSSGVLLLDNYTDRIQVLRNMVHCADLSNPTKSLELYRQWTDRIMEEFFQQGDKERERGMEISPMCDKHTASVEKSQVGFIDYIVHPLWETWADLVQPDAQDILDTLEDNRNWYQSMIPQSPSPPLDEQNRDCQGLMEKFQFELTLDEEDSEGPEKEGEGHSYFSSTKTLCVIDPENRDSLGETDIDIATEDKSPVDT
Glucocorticoid receptor (Homo sapiens), sequence (P04150 whole entry, looked up): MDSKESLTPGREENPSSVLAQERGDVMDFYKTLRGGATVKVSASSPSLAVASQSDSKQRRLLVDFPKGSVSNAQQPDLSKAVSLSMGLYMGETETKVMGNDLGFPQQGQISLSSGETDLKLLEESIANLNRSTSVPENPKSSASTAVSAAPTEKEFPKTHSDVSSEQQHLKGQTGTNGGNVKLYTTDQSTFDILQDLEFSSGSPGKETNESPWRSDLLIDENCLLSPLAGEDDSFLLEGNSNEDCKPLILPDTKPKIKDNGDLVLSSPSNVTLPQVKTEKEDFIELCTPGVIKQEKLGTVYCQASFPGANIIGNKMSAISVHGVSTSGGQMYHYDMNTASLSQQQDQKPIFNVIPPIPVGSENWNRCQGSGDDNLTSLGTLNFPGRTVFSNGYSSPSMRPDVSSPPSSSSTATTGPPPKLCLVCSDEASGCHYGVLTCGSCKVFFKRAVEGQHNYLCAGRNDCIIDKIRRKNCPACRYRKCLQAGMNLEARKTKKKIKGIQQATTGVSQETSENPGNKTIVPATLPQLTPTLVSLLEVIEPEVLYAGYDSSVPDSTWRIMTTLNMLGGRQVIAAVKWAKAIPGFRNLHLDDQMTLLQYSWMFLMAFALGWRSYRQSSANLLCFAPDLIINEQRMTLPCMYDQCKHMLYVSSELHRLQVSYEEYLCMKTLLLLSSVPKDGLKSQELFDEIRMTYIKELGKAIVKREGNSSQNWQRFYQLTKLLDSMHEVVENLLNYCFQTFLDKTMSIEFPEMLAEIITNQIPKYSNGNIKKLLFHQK
Lysosomal acid glucosylceramidase (Homo sapiens), sequence (P04062 whole entry, looked up): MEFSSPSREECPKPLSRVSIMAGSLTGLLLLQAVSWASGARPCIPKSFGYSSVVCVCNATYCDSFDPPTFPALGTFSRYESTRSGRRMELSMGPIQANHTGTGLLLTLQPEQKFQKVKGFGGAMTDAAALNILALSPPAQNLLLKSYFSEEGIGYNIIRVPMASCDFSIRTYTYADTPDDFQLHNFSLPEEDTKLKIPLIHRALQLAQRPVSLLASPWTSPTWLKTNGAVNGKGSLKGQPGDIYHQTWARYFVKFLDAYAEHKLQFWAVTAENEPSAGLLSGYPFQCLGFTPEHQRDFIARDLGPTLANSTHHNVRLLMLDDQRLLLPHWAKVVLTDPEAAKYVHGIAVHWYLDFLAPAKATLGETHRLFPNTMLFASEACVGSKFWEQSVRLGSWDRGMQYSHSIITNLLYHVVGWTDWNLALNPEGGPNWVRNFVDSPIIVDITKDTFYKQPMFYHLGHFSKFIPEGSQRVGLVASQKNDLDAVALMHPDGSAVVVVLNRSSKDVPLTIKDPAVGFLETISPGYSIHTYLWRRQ

`ClC(Cl)(Cl)C(N1CCN(c2ccccc2)CC1)N1CCN(c2ccccc2)CC1`: the results for the Potency in assay [1], in [6] and in assay [7] were greater than 11.4 µM, greater than 46 µM and greater than 9.22 µM, respectively. For the same compound, the activity change, negative = inhibition was -0.388% in assay [2], -14.9% [at 2.29 µM] in assay [3] and -2.17% in [4]. The activity, negative = inhibition in assay [5] was -6.12%. Moreover, the Potency result in assay [8] and in [9] was “inactive” each time.
On to `CCOC(=O)Nc1nc(-c2ccccc2)c(C)s1`, for which the Potency in assay [1] is greater than 11.4 µM; in assay [3], 0.2 µM (active); in assay [6], greater than 46 µM; in [7] it was greater than 9.22 µM. Moreover, the figures for the activity change, negative = inhibition in assay [2] and in assay [4] were -8.11% and -9.95%, respectively. In [5], the activity, negative = inhibition is 1.24%. In addition, the Potency entry in assay [8] and in assay [9] was “inactive” in each case.
With `OCCNc1ncnc2c1ncn2[C@@H]1O[C@@H](CO)[C@H](O)[C@@H]1O`, the Potency in assay [1] is greater than 11.4 µM; in assay [6], greater than 46 µM; in [7], greater than 9.22 µM. The activity change, negative = inhibition was 3.21% in assay [2] and 9.99% in [4]. The Potency result in [3], in assay [8] and in assay [9] was “inactive” in each case. Further, the activity, negative = inhibition in [5] is 25.8%.
With `Nc1ncnc2nn([C@H]3O[C@@H](CO)[C@@H](O)[C@H]3O)nc12`, the Potency in [1] is greater than 11.4 µM; in [6], greater than 46 µM; in assay [7], greater than 9.22 µM. The activity change, negative = inhibition in assay [2] was -9.36%; in assay [4] it was 5.89%. The Potency result in [3], in assay [8] and in assay [9] was “inactive” throughout. Further, the activity, negative = inhibition in [5] was -5.99%.
As for `O=C1C2[C@@H](c3ccccc3)N[C@@H](c3ccccc3)C1[C@H](c1ccccc1)N[C@H]2c1ccccc1`, the Potency was greater than 11.4 µM in assay [1], greater than 46 µM in assay [6] and greater than 9.22 µM in assay [7]. The activity change, negative = inhibition in assay [2] is -5.02%; in [4] it was 3.11%. Further, the Potency entry in [3], in [8] and in [9] was “inactive” throughout. Moreover, the activity, negative = inhibition in [5] was 1.27%.
With `Cn1c(=O)c2[nH]c(CCC(=O)O)nc2n(C)c1=O`, the Potency in assay [1] was greater than 11.4 µM; in assay [6] it was greater than 46 µM; in assay [7], greater than 9.22 µM. The values for the activity change, negative = inhibition in [2] and in assay [4] were 0.0396% and 10.1%, respectively. In addition, the Potency entry in assay [3], in [8] and in assay [9] was “inactive” each time. The activity, negative = inhibition in [5] was -0.184%.
As to `Cc1cc2ccc(OC(=O)c3ccc(N=C(N)N)cc3)cc2oc1=O`, the Potency was greater than 11.4 µM in assay [1], 2.51 µM (active) in [3], greater than 46 µM in [6] and greater than 9.22 µM in assay [7]. In addition, the results for the activity change, negative = inhibition in assay [2] and in assay [4] were 5.35% and -22.4%, respectively. For the same compound, the activity, negative = inhibition in assay [5] is -1.77%. Besides, the Potency entry in assay [8] and in [9] was “inactive” throughout.
With `Clc1ccc(C=Nc2ccc3c(c2)Cc2ccccc2-3)c(Cl)c1`, the Potency in assay [1] is greater than 11.4 µM; in assay [3] it was 0.794 µM (active); in assay [6] it was greater than 46 µM; in [7] it was greater than 9.22 µM. In addition, the activity change, negative = inhibition in [2] is 3.71%; in assay [4], 23.1%. In addition, in [5], the activity, negative = inhibition was 12.8%. The Potency result in assay [8] and in assay [9] was “inactive” in each case.
Regarding `O=C1c2cc([N+](=O)[O-])ccc2-c2ccc3c4ccc5c6c(ccc(c7ccc1c2c73)c64)C(=O)c1cc([N+](=O)[O-])ccc1-5`, the Potency in assay [1] was greater than 11.4 µM; in assay [3] it was 0.794 µM (active); in assay [6], greater than 46 µM; in assay [7], greater than 9.22 µM. In addition, the activity change, negative = inhibition was 0.115% in [2] and 21.7% in assay [4]. For the same compound, the activity, negative = inhibition in assay [5] was 9.03%. In addition, the Potency entry in [8] and in assay [9] was “inactive” in each case.
`C[C@@](O)(CNS(=O)(=O)c1ccccc1)c1ccccc1`: the figures for the Potency in assay [1], in assay [6] and in assay [7] were greater than 11.4 µM, greater than 46 µM and greater than 9.22 µM, respectively. For the same compound, the activity change, negative = inhibition was 0.078% in assay [2] and 3.96% in assay [4]. The Potency entry in assay [3], in [8] and in assay [9] was “inactive” each time. Also, in assay [5], the activity, negative = inhibition is -0.864%.
As to `O=C(O)C[C@H](Cc1ccccc1Cl)C(=O)O`, the Potency in [1] is greater than 11.4 µM; in assay [6], greater than 46 µM; in assay [7] it was greater than 9.22 µM. The activity change, negative = inhibition in assay [2] is -0.0824%; in assay [4] it was -7.65%. The Potency result in assay [3], in assay [8] and in assay [9] was “inactive” throughout. The activity, negative = inhibition in [5] was 13.9%.
For `COc1cccc2c1C(=O)c1c(O)c3c(c(O)c1C2=O)C[C@@](O)(C(=O)CO)C[C@H]3O[C@H]1C[C@@H](N)[C@H](O)[C@@H](C)O1.[W]`, the Potency was greater than 11.4 µM in [1], greater than 46 µM in assay [6] and greater than 9.22 µM in [7]. In addition, the activity change, negative = inhibition is 0.391% in assay [2] and -27.2% in assay [4]. The Potency entry in assay [3], in assay [8] and in assay [9] was “inactive” throughout. In assay [5], the activity, negative = inhibition is 14.9%.
In the case of `Cn1c(=O)c2[nH]c(CS(=O)(=O)Cc3nc4c([nH]3)c(=O)n(C)c(=O)n4C)nc2n(C)c1=O`, the Potency was greater than 11.4 µM in [1], greater than 46 µM in [6] and greater than 9.22 µM in [7]. Besides, the results for the activity change, negative = inhibition in assay [2], in [3] and in assay [4] were -5.52%, -21.1% [at 2.29 µM] and -4.99%, respectively. The activity, negative = inhibition in assay [5] was -2.96%. The Potency result in assay [8] and in [9] was “inactive” each time.
Turning to `Nc1nc(-c2ccc3ccccc3c2)cc(-c2cc(-c3ccc4ccccc4c3)nc(N)n2)n1`, the Potency in assay [1] was greater than 11.4 µM; in assay [3], 0.501 µM (active); in assay [6], greater than 46 µM; in assay [7], greater than 9.22 µM. Moreover, the activity change, negative = inhibition in assay [2] was -3.27%; in [4] it was 9.25%. For the same compound, the activity, negative = inhibition in assay [5] was 6.54%. The Potency entry in assay [8] and in [9] was “inactive” each time.
With `C[C@@]1(CCOCc2ccccc2)NC(=O)NC1=O`, the Potency in assay [1] was greater than 11.4 µM; in [6] it was greater than 46 µM; in [7], greater than 9.22 µM. The figures for the activity change, negative = inhibition in [2] and in [4] were 7.73% and -2.8%, respectively. In addition, the Potency entry in [3], in [8] and in assay [9] was “inactive” in each case. For the same compound, in [5], the activity, negative = inhibition was 8.58%.
